Source: PubChem BioAssay (several laboratories)
MEKK3 PB1 HTS: MEKK3-MEK5 PB1 interaction, increase or decrease | bead-based flow cytometry, Alexa488-MEK5 binding to MEKK3; actives lie on both sides; 0 = blocked by unlabeled MEK5, 100 = vehicle | binding response (% of control), % at 10 µM | hit rate 1.4% among 290,000 | AID 1529;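 active means binding response more than 3 SD above or below the average of its plate-row segment, actives on both sides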;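 further: Alexa488 bead fluorescence after subtracting the streptavidin-only scavenger bead signal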
CHT PAM: human CHT allosteric activation; hit rate 0.49% among 310,000; CHT-expressing cells, membrane potential dye, choline EC20; active compounds read high; LV-AA mutant CHT in HEK293 cells; B-score at 10 µM; AID 488977;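 active means initial fluorescence not abnormally high and integrated response B-score, plate-corrected, over 3 SD above library mean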
Target sequence (Q9GZV3 whole entry, looked up): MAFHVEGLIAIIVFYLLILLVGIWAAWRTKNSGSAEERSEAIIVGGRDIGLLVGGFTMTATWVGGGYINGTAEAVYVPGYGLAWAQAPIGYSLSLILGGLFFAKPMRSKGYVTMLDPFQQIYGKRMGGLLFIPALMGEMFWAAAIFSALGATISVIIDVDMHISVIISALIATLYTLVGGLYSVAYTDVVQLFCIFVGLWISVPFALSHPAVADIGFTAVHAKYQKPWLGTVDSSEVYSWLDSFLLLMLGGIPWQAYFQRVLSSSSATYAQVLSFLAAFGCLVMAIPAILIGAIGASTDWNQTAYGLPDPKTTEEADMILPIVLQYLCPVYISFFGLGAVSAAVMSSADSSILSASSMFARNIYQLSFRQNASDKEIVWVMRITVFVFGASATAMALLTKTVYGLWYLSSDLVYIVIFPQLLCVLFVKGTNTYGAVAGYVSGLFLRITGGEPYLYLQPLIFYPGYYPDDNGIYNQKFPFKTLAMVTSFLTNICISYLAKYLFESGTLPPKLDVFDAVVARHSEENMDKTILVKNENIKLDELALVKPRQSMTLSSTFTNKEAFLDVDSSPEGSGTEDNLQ
Mot1-301 SUMO: blocks SUMOylation pathway, rescuing yeast Mot1-301 growth. hit rate 1% among 320,000. S. cerevisiae Mot1-301 growth rescue, ATP luminescence, 38.5C; percent above DMSO median, 100 means doubled. growth rescue, % at 18.8 µM;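 active means every valid replicate shows activation above 250% relative to neutral control wells; inactive means the rest, any valid replicate at or below 250%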;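 further: OY570 slx delta 5 strain wells were the positive control but not used for scaling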
CHT block: inhibits the human high affinity choline transporter; Q9GZV3; B-score at 10 µM; hit rate 0.86% among 310,000; CHT-expressing cells, membrane potential dye, choline response; active compounds read low; AID 488975;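 active means B-score over 3 SD under the library average, and starting fluorescence ratio not unusually high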;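 further: choline stimulus applied at its EC90 after an EC20 pre-addition; B-score computed on integrated fluorescence ratio after choline addition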
MEKK2 WT-MEK5: raises or lowers MEK5 binding to wildtype human MEKK2 PB1 domain. Q9Y2U5. bead flow cytometry, Alexa488-MEK5 binding to MEKK2 WT; actives lie on both sides. binding response (% of control), % at 10 µM. hit rate 1.1% among 290,000; in the data active means binding response below about 67% or above about 130%
MEKK2 mut-MEK5: signal of MEK5 binding to mutant human MEKK2 PB1 domain; bead flow cytometry, Alexa488-MEK5 binding to MEKK2 mutant; percent response, % at 10 µM; hit rate 0.35% among 290,000; in the data active means percent response above about 24%, passing the limit was not always enough
CHT activ conf: human CHT activation, confirmatory screen; shares compounds with CHT PAM; CHT-expressing cells, membrane potential dye fluorescence (FDSS); % of choline EC20–EC90 response window; HEK293 expressing CHT LV-AA mutant; choline added at its EC20; activation, % at 10 µM; hit rate 91% among 2,500;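 active means primary screen active, with duplicate mean activation above negative control mean plus 3 SD, cut at about 11% in these data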
HEK293 MP dye: activity in parental HEK293 cells lacking CHT | ratio readout change at 10 µM, hits read low | shares compounds with CHT PAM | AID 623908 | membrane potential dye fluorescence (FDSS); measured after EC20 choline addition | hit rate 62% among 2,500;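 active means duplicate-averaged ratio beyond 3 SD from buffer wells, up or down, though filed actives are nearly all decreases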
An asterisk follows results filed as active. Most compounds without a hit are left out; they make up all but 4.1% or so of the library.

CCOc1ccc(S(=O)(=O)N2c3ccccc3CC2C)cc1 (configuration not stated) was read as MEKK3 PB1 HTS 106.0, CHT PAM inactive, Mot1-301 SUMO -6.0, CHT block inactive, MEKK2 WT-MEK5 106.0, MEKK2 mut-MEK5 0.0, CHT activ conf 39.2* and HEK293 MP dye inactive.
For CC[n+]1c(/C=C/c2cc([N+](=O)[O-])ccc2O)ccc2ccccc21 the results were MEKK3 PB1 HTS 94.0, CHT PAM inactive, Mot1-301 SUMO 61.1, CHT block inactive, MEKK2 WT-MEK5 95.0, MEKK2 mut-MEK5 0.0, CHT activ conf 17.2* and HEK293 MP dye -51.7*.
CC(=O)c1ccc(NC(=O)c2ccn(C(=O)OCC(C)C)n2)cc1 was read as MEKK3 PB1 HTS 106.0, CHT PAM inactive, Mot1-301 SUMO -14.3, CHT block inactive, MEKK2 WT-MEK5 106.0, MEKK2 mut-MEK5 -1.0, CHT activ conf 17.6* and HEK293 MP dye -35.7*.
Screening COc1ccc([C@@H]2[C@@H]3C(=O)N(C(C)(C)C)C(=O)[C@@H]3[C@]3(Cc4ccc(Cl)cc4)C(=O)N(c4ccc(C)cc4)C(=O)N23)cc1 returned CHT PAM inactive, Mot1-301 SUMO 5.4 and CHT block inactive.
`CC1(C)Oc2ccc3ccc(=O)oc3c2/C(=C/Nc2cccc(O)c2)C1=O` gave MEKK3 PB1 HTS 108.0, CHT PAM inactive, Mot1-301 SUMO 14.9, CHT block inactive, MEKK2 WT-MEK5 98.0 and MEKK2 mut-MEK5 -1.0.
Screening CCN1C(=O)[C@H]2[C@@H](c3ccc(Cl)cc3)N3C(=O)CN(CCOC)C(=O)[C@@]3(Cc3ccccc3)[C@H]2C1=O returned MEKK3 PB1 HTS 101.0, CHT PAM inactive, Mot1-301 SUMO -5.5, CHT block inactive, MEKK2 WT-MEK5 112.0 and MEKK2 mut-MEK5 10.0.
Screening COc1ccccc1OCC(O)Cn1c(=N)n(Cc2ccccc2)c2ccccc21 (configuration not stated) returned MEKK3 PB1 HTS 82.0, CHT PAM 9.55*, Mot1-301 SUMO -26.4, CHT block inactive, MEKK2 WT-MEK5 100.0, MEKK2 mut-MEK5 -5.0, CHT activ conf 28.5* and HEK293 MP dye inactive.
COc1ccc(N(C)C(=O)c2oc(=O)c3ccccc3c2-c2ccccc2)c(OC)c1 was read as MEKK3 PB1 HTS 126.0, CHT PAM 6.33*, Mot1-301 SUMO 31.6, CHT block inactive, MEKK2 WT-MEK5 117.0, MEKK2 mut-MEK5 28.0, CHT activ conf 33.2* and HEK293 MP dye inactive.
For CC(NC(=O)C1CCN(C(=O)Nc2ccccc2)CC1)c1ccccc1 (configuration not stated) the results were CHT PAM inactive, Mot1-301 SUMO -8.4, CHT block inactive, CHT activ conf 0.0 and HEK293 MP dye inactive.
`CCOP(=O)(OCC)C(NCc1ccccc1)c1ccc(Br)cc1` (configuration not stated) gave MEKK3 PB1 HTS 99.0, CHT PAM inactive, Mot1-301 SUMO -9.7, CHT block inactive, MEKK2 WT-MEK5 99.0, MEKK2 mut-MEK5 0.0, CHT activ conf 29.3* and HEK293 MP dye inactive.
O=C(NCc1cccnc1)c1cccc(S(=O)(=O)Nc2cccc(Cl)c2)c1 was read as Mot1-301 SUMO -10.1.
`CC(C)(C)n1nnnc1C(c1ccc(C#N)cc1)N1CCCC2(CCCCC2)C1` (configuration not stated) gave MEKK3 PB1 HTS 102.0, CHT PAM inactive, Mot1-301 SUMO -11.5, CHT block inactive, MEKK2 WT-MEK5 101.0, MEKK2 mut-MEK5 -1.0, CHT activ conf 51.5* and HEK293 MP dye inactive.
For O=C(CN1CCSC1=NCc1ccccc1)c1ccc(Cl)cc1 the results were MEKK3 PB1 HTS 100.0, CHT PAM inactive, Mot1-301 SUMO -10.5, CHT block inactive, MEKK2 WT-MEK5 108.0 and MEKK2 mut-MEK5 -1.0.
For Cc1ccc(C(=O)c2cc([N+](=O)[O-])ccc2N2CCCCC2)cc1 the results were MEKK3 PB1 HTS 112.0, CHT PAM inactive, Mot1-301 SUMO 179.8, CHT block inactive, MEKK2 WT-MEK5 97.0, MEKK2 mut-MEK5 0.0, CHT activ conf 31.0* and HEK293 MP dye inactive.
For C=CCN1C(c2ccc(OCC)cc2)=CS/C1=C(\C#N)c1nnc2n1CCCCC2 the results were MEKK3 PB1 HTS 107.0, CHT PAM 9.18*, Mot1-301 SUMO 355.8, CHT block inactive, MEKK2 WT-MEK5 106.0, MEKK2 mut-MEK5 7.0, CHT activ conf 26.0* and HEK293 MP dye inactive.
Screening Cc1ccc(/C=C2\SC(=O)N(CCNC(=O)C3CSC4(C)CCC(=O)N34)C2=O)cc1 (configuration not stated) returned CHT PAM inactive, Mot1-301 SUMO -7.4 and CHT block inactive.
`O=C(NNc1ncnc2c1cnn2-c1cccc(Cl)c1)c1ccco1` gave MEKK3 PB1 HTS 97.0, CHT PAM inactive, Mot1-301 SUMO 7.4, CHT block inactive, MEKK2 WT-MEK5 96.0 and MEKK2 mut-MEK5 -2.0.
`CC(=O)COc1ccccc1OC(=O)c1ccco1` gave MEKK3 PB1 HTS 105.0, CHT PAM inactive, CHT block inactive, MEKK2 WT-MEK5 100.0, MEKK2 mut-MEK5 0.0, CHT activ conf -0.5 and HEK293 MP dye inactive.
`COc1cc(Cl)cc(C2NC(=S)NC(c3ccccc3)=C2C(C)=O)c1OCC(=O)O` (configuration not stated) gave MEKK3 PB1 HTS 101.0, CHT PAM inactive, Mot1-301 SUMO 519.5, CHT block inactive, MEKK2 WT-MEK5 98.0 and MEKK2 mut-MEK5 2.0.
CSc1ccccc1NC(=O)c1noc(C)c1[N+](=O)[O-] was read as MEKK3 PB1 HTS 98.0, CHT PAM inactive, CHT block inactive, MEKK2 WT-MEK5 102.0 and MEKK2 mut-MEK5 2.0.
`Fc1ccccc1COc1ccc2ccccc2c1CNc1nn[nH]n1` gave MEKK3 PB1 HTS 99.0, CHT PAM inactive, CHT block inactive, MEKK2 WT-MEK5 95.0 and MEKK2 mut-MEK5 -3.0.
For COc1ccc2c(=O)c(-c3ccccc3)c(C)oc2c1 the results were MEKK3 PB1 HTS 103.0, CHT PAM inactive, Mot1-301 SUMO 13.7, CHT block inactive, MEKK2 WT-MEK5 96.0 and MEKK2 mut-MEK5 -2.0.
Screening COC(=O)CSc1nnc([C@H](CC(C)C)NC(=O)OC(C)(C)C)o1 returned MEKK3 PB1 HTS 96.0, CHT PAM inactive, Mot1-301 SUMO -20.1, CHT block inactive, MEKK2 WT-MEK5 92.0 and MEKK2 mut-MEK5 -7.0.
For CCOC(=O)c1sc(/N=C/c2ccc(O)cc2O)cc1C the results were MEKK3 PB1 HTS 101.0, CHT PAM inactive, Mot1-301 SUMO -2.9, CHT block inactive, MEKK2 WT-MEK5 106.0 and MEKK2 mut-MEK5 -1.0.
Screening C=CC[n+]1c(-c2ccc(Cl)cc2Cl)csc1Nc1ccc(NC(C)=O)cc1 returned MEKK3 PB1 HTS 97.0, CHT PAM 13.8*, Mot1-301 SUMO 24.8, CHT block inactive, MEKK2 WT-MEK5 96.0, MEKK2 mut-MEK5 -2.0, CHT activ conf 0.2 and HEK293 MP dye inactive.
